Only a selection was taken, and hits are over-represented in it overall.
Vaccinia pol inh: blocks vaccinia virus processive DNA synthesis; in vitro processive DNA synthesis, absorbance read-out; stronger effect = lower value; normalized absorbance, % (test concentration not listed); 46,000 compounds, 0.94% hits; in the data active means normalized absorbance mostly below about 85%, no sharp cut-off; inactive means mostly above about 86%
Of the large screens only hits and unclear results are named; the others gave an inactive call.

CCn1c2ccccc2c2cc(/C=N/n3cnnc3)ccc21	Vaccinia pol inh 60.8
CCOc1cc2oc(=O)cc(C)c2cc1Cl	none
C=C1C(C(=O)NCc2ccco2)C1C(=O)NCc1ccco1 (stereo not given)	Vaccinia pol inh 56
CO[C@@]1(NC(=O)C(C(=O)O)c2ccc(O)cc2)C(=O)N2C(C(=O)O)=C(CSc3nnnn3C)CO[C@@H]21 (stereo not given in full)	Vaccinia pol inh 8.0
Cc1ccc(OCC(=O)NC(Cc2c[nH]c3ccccc23)C(=O)O)cc1 (stereo not given)	none
O=C1CC(c2ccccc2)N(c2ccc(Cl)cc2Cl)C(=S)N1 (stereo not given)	none
O=C(O)c1ccccc1NCCO	none
CCN(CC)CCCn1c(-c2ccccc2)cn2c3ccccc3nc12	none
CN(CC(O)Cn1c2ccccc2c2ccccc21)S(=O)(=O)c1ccc(Cl)cc1 (stereo not given)	none
c1ccc(CN2CN=C(Nc3nc4ccccc4o3)NC2)cc1	none
Cc1cc(-c2nc(-c3ccnn3S(=O)(=O)c3cccc(C(F)(F)F)c3)cs2)no1	none
COc1cc2nc(-n3nc(C)cc3C)n3nc(-c4ccccc4)nc3c2cc1OC	none
O=S(=O)(NC1CCCCC1n1cc(-c2ccccc2)nn1)c1ccc(Cl)cc1 (stereo not given)	none
C=CCN=C1SCC(=O)N1S(=O)(=O)c1ccccc1	none
COc1cc2c(cc1OC)C(c1ccccc1)CC(=O)N2 (stereo not given)	none
Cc1ccc(C2=C/C(=C/c3ccc(-c4cccc(C(=O)O)c4)o3)C(=O)O2)cc1	none
CCN(Cc1ccccc1)c1ccc(/C=N/n2cnnc2)cc1	none
CCN1CCCC1CNC(=O)c1nnc(Cc2cccc(F)c2)o1 (stereo not given)	none
CCOC(=O)c1cc(-c2ccnn2C(=O)c2ccccc2)on1	none
O=C1c2cccc(O)c2C(=O)c2c(O)cccc21	none
Oc1ccccc1C=Nc1ccc(OC(F)(F)F)cc1	none
O=C(Nc1ncn[nH]1)c1ccccc1O	none
Cc1nn(Cc2cccc(C(=O)NC(=O)Nc3ccc(Cl)cc3)c2)c(C)c1Br	none
Cc1ccc(-n2c(SCC(=O)NC3CC3)nc3ccccc3c2=O)c(C)c1	none
O=C(Nc1ccc(-c2nc3ncccc3o2)cc1)c1ccccc1	none
CCC1CCCCN1C(=O)CSc1nnc(-c2ccccc2)o1 (stereo not given)	none
N#CC1=C(SCc2ccccc2)SC(c2ccc(C(=O)O)cc2)NC1=O (stereo not given)	Vaccinia pol inh 59.8
Cc1ccc(C)n1C(CC(=O)O)c1ccsc1 (stereo not given)	Vaccinia pol inh 73.2
N#Cc1c(N)nc(SCc2ccccc2)c(C#N)c1-c1ccccc1	Vaccinia pol inh 83
CCOc1cc(/C=C2\SC(=S)NC2=O)cc(Cl)c1OC(=O)c1ccc(OC)cc1	none
CC(=O)Nc1ccc(C(=O)OCC(=O)N2CC3(C)CC2CC(C)(C)C3)cc1 (stereo not given)	none
O=C1Nc2ccccc2/C1=C\c1cn(CC(=O)N2CCCC2)c2ccccc12	none
O=C(NCc1ccco1)C1CCN(c2nc3ccccc3n2Cc2cccc(F)c2)CC1	none
CCOc1ccc(NC(=O)c2sc(C)c(CC(=O)Nc3ccc(Cl)cc3)c2O)cc1	Vaccinia pol inh 80
NNc1nc2cc3c(cc2s1)OCO3	Vaccinia pol inh 50.1
Cc1ccc(S(=O)(=O)c2ccc(NN)cc2)cc1	none
NS(=O)(=O)c1ccc(-n2cccc2C=Nn2cnnc2)cc1	none
CCOC(=O)c1c2ccc(O)cc2n2ccccc12	Vaccinia pol inh 74.8
O=C(Oc1ccc(Cl)c2cccnc12)c1ccco1	none
Cc1ccc(CN2C(=O)c3ccccc3Sc3ccc(C(=O)NCCN4CCOCC4)cc32)cc1	none
O=C1NC(=S)S/C1=C\C=C\c1ccccc1	Vaccinia pol inh 86
COc1ccc(SCC(=O)NCc2ccc3c(c2)OCO3)cc1	none
Nc1nnnn1N=Cc1ccc(-c2ccc3c(c2)COC3=O)o1	none
O=C(OCc1nc2ccccc2s1)c1cc(Cl)sc1Cl	none
C=CCN1C(=O)/C(=C/c2cc(C)n(CCOC)c2C)C(=O)NC1=S	none
FC(F)(F)Oc1ccc(N=Cc2cccs2)cc1	none
CN(C)CC(O)Cn1c2ccccc2c2ccccc21 (stereo not given)	none
N#Cc1c(-c2ccccc2Cl)cc(C2CC2)nc1N	none
N#Cc1c(-c2ccccc2)cc(-c2ccccc2)nc1N	none
COc1ccccc1N(C(C)=O)S(=O)(=O)c1ccc(Cl)cc1	none
Cc1nc(NC2=NCN(Cc3ccccc3)CN2)nc2ccccc12	Vaccinia pol inh 73
O=C(Nc1ccc(-c2ccccc2)cc1)c1ccc(Br)o1	none
COc1ccc2sc(N(CCN(C)C)C(C)=O)nc2c1	none
Cc1cc(C)nc(SCc2nc3ccccc3c(=O)n2-c2ccc(C(F)(F)F)cc2)n1	none
CCCCN(C)C(=O)C1c2ccccc2C(=O)N(C)C1c1ccc(OC)cc1 (stereo not given)	none
